Sa ugtP lethal: kills S. aureus RN4220 lacking UgtP; S. aureus RN4220 ugtP deletion, OD600 growth, 16 h; growth inhibition, % (no concentration beside the values); 330,000 compounds, 0.54% hits; in the data active = growth inhibition above about 68%;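 also: plate controls were untreated wells for no effect and antibiotic for full effect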
PfHsp40 rescue: compounds rescuing yeast from Plasmodium falciparum HSP40 toxicity; S. cerevisiae expressing PfHsp40, growth rescue, ATP luminescence; growth rescue, % at 12.5 µM; 340,000 compounds, 0.68% hits; in the data active = growth rescue above about 28%, passing the limit was not always enough; inconclusive = no clear call, values can overlap the other calls;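 also: yeast W303a lacking pdr1 and pdr3 grown in galactose medium; growth measured after three days at 30 °C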
Sa RN4220 lethal: kills Staphylococcus aureus RN4220. 330,000 compounds, 0.33% hits. S. aureus RN4220 growth, OD600, 16 h. inhibition, % (test concentration not listed). AID 1259311; in the data active = inhibition above about 85%;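 also: plate controls were untreated cells for no effect and reference antibiotic for full effect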
Mtb betalactam: beta-lactam sensitization of Mtb H37Rv. M. tuberculosis H37Rv growth with meropenem, percent inhibition. inhibition, % at 25 µM. 330,000 compounds, 0.27% hits; call rule not given here;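 also: growth measured after seven days incubation then overnight dye step; 0% = bacteria only wells and 100% = bacteria with antibiotic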
Mtb BioA inh: blocks M. tuberculosis BioA enzyme activity; purified M. tuberculosis BioA enzyme, plate reader; AID 602481; 360,000 compounds, 0.096% hits; inhibition, % at 9.99 µM; in the data active = inhibition above about 40%; inconclusive = no clear call, values can overlap the other calls
Active calls of the source: *; ? = inconclusive; . = not tested or not shown. This is a sample that favours compounds with a hit; in the whole collection about 0.9% have one here.

SMILES	Sa ugtP lethal	PfHsp40 rescue	Sa RN4220 lethal	Mtb betalactam	Mtb BioA inh
COc1ccccc1NC(=O)COC(=O)/C=C/c1cccs1	4	1	3	7	-2
COC(=O)[C@@]1(Cc2ccc(F)cc2)C2c3cc(C(=O)N(C)C)n(Cc4nc5ccccc5[nH]4)c3CC2CN1C(=O)c1ccccc1 (stereo not given in full)	7	.	0	.	.
CCCOc1ccc(C(O)=C2C(=O)C(=O)N(CCCOC)C2c2cccnc2)cc1 (stereo not given)	-5	.	-2	.	.
COc1ccc(C2CC=C(C(=O)O)C(c3ccccc3)N2S(=O)(=O)c2ccc(C)cc2)cc1OC (stereo not given)	3	.	7	.	.
Cc1cc(N2C(=O)C(O)=C(C(=O)c3ccco3)C2c2ccc(O)cc2)no1 (stereo not given)	-8	2	-20	-10	-1
CCCCCCCCn1c2c(c(=N)c3ccccc31)CCC2	98*	0	98*	.	.
Cc1cc(C)c2c(N=NN3CCCCC3)[nH]nc2n1	54	86*	13	-3	.
NC(N)=NN=Cc1ccc(OCc2ccc(Cl)cc2Cl)cc1	101*	.	100*	.	.
COc1cc(C(=O)NCC(c2cccs2)N2CCOCC2)cc(Br)c1OCc1ccccc1 (stereo not given)	12	132*	8	-1	-4
C[C@]12C(=O)N(c3ccccc3)C(=O)N1C1c3ccccc3OCC1C2c1ccccc1 (stereo not given in full)	-1	.	-4	.	.
COc1ccc(Sc2nc(-c3ccccn3)ncc2OC)cc1	3	?	1	82	.
Cc1ccc(S(=O)(=O)NCCCCCC(=O)NC(C)(C)CO)cc1	-5	51*	-1	3	.
COc1ccc(-c2cc(C3C4C=CCC[C@@]4(C)C(=O)N3Cc3ccccc3)ccc2F)cc1OC (stereo not given in full)	-2	.	-3	.	.
CC(C)c1cc(-c2cc(C(=O)NCc3ccccc3)on2)nc(NCC2CC2)n1	-4	387*	-13	80	-1
O=C1COc2ccccc2N1Cc1ccccc1Cl	3	50*	3	-3	3
C#CCOCCOCCOCCNc1nc(N2CCOCC2)nc(N2CCN(C(=O)C(C)n3cc(CCCN=C(N)N)nn3)CC2)n1 (stereo not given)	-4	.	5	.	.
CCCCCCn1ccc(=N)cc1	2	1	3	3	.
N#C/C(=C\c1ccccc1[N+](=O)[O-])C(=O)NCc1ccccc1	-3	-1	0	0	.
COC(=O)C(Cc1ccccc1)NC(=O)[C@@]1(C)CC1C(NC(=O)OCc1ccccc1)c1ccccc1 (stereo not given in full)	6	.	-1	.	.
C=CC[C@@H](Cc1ccc(F)cc1)C(=O)OC[C@H]1CCCN1C(=O)[C@@H](CC=C)CC(=O)N[C@@H](CO)Cc1ccccc1	-11	32*	0	0	-1
CC(C)n1c(O)c(C2c3cc(Cl)ccc3Oc3[nH]c(=O)n(C(C)C)c(=O)c32)c(=O)[nH]c1=O (stereo not given)	2	281*	36	.	-3
O=C(COC(=O)c1ccc2c(c1Cl)C(=O)c1ccccc1C2=O)NC1CC1	80	1	87*	60	.
CN1CCN(C(=O)C2=CC(C3CCCCC3)CC(OCCCCO)O2)CC1 (stereo not given)	5	.	8	.	.
O=[N+]([O-])c1cc(Cl)cc(C=NNC(=S)Nc2cc(S(=O)(=O)N3CCOCC3)ccc2Cl)c1O	-12	.	18	.	.
Cc1ccc2nc3c(c(C(=O)O)c2c1)CCC3	4	0	8	-1	-1
SMILES	Sa ugtP lethal	PfHsp40 rescue	Sa RN4220 lethal	Mtb betalactam	Mtb BioA inh
COc1cccc(-n2nc(C(N)=O)c(O)cc2=O)c1	-2	-1	-1	-3	.
CC(C)CC(CN1C(=O)C(=O)NCC1CC(C)C)NC(=O)Cc1ccccc1 (stereo not given)	-1	.	3	.	.
O=C1OC(c2ccccc2)=NC12CC2c1ccc(Cl)cc1 (stereo not given)	3	255*	-1	70	1
CC(C)(C)c1cc(C(=O)NN=Cc2ccc([N+](=O)[O-])s2)n[nH]1	101*	.	101*	.	.
COc1ccc(-c2cn3cc(C(=O)NN)ccc3n2)cc1	10	-1	16	4	.
O=C(CC(=O)c1ccccc1O)c1cccc(F)c1	96*	1	79	98	.
CCCCN(C(=O)c1ccc(Cl)cc1)C1CC2CCC(C1)N2C (stereo not given)	12	-1	4	-4	0
C#CCOCCOCCOCCNc1nc(N2CCN(C(=O)CCCCCCCCCCNC(=O)[C@@H](CCSC)n3cc(CCO)nn3)CC2)nc(N2CCN(C(=O)CCCCCCCCCCNC(=O)[C@H](CCC(=O)O)n3cc(CCCCCN)nn3)CC2)n1	.	1	.	14	-2
O=[N+]([O-])c1ccc(C=Nc2cccc3ccccc23)s1	97*	0	98*	29	1

Source: PubChem BioAssay (several laboratories)
